Bioassay records deposited in PubChem by The Scripps Research Institute Molecular Screening Center.
hgDAF-12 ag = agonists of H. glycines DAF-12 nuclear receptor; activation, % at 6.8 µM; HEK293 GAL4-hgDAF12 UAS-luciferase reporter, agonist luminescence; normalized to butyrate control; actives 1.8% (n = 370,000);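 active means activation above a cutoff set at the mean of all screened compounds plus 3 SD, cut at about 10% in these data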
DAX1 inh-1 = inhibitors of DAX1 repression of SF-1 activated StAR promoter | inhibition, % at 6.8 µM | actives 1.1% (n = 370,000) | HEK293T StAR-luciferase reporter, SF-1/DAX-1 repression relief;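 active means inhibition above the mean over all tested compounds plus 3 SD, cut at about 3.6% in these data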;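 further: higher inhibition means more luminescence from relief of DAX-1 repression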
ssDAF12 agonist = S. stercoralis DAF-12 activation, primary screen. actives 1% (n = 370,000). HEK293 ssDAF-12/GRIP1 lit1-tk-luc reporter, luminescence; % of 3 µM dafachronic acid response. activation, % at 6.8 µM;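 active means activation above the mean over all tested compounds plus 3 SD, cut at about 0.9% in these data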
hcDAF-12 act = activates DAF-12 receptor from parasite H. contortus. HEK293 hcDAF-12 lit1-tk-luc reporter, luminescence; 0% DMSO, 100% Δ7-dafachronic acid. activation, % at 6.8 µM. actives 1.4% (n = 370,000);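 active means activation above the mean of all tested compounds plus 3 SD, cut at about 5.5% in these data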
DAX1 inh-2 = NR0B1 (DAX1) inhibition | actives 0.99% (n = 340,000) | HEK293 Gal4-DAX1 luciferase reporter, luminescence | P51843 | inhibition, % at 6.75 µM;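 active means inhibition above the mean over all tested compounds plus 3 SD, cut at about 4.2% in these data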;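 further: inhibition shows as a rise in luminescence from relieved DAX1 repression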
LXRb hcDAF ctr = LXR-beta agonism as hcDAF-12 counter-screen; activation, % at 6.8 µM; 3,400 tested, under 10 active; AID 743027; shares compounds with hcDAF-12 act; HEK293 Gal4-LXR tk-luc reporter, luminescence, 24 h; normalized: DMSO 0%, positive control 100%;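 active means mean percent activation of the reporter above a cutoff set as the average over tested compounds plus their standard deviation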
Target sequence (P55055 whole entry, looked up, the tested form may be a part): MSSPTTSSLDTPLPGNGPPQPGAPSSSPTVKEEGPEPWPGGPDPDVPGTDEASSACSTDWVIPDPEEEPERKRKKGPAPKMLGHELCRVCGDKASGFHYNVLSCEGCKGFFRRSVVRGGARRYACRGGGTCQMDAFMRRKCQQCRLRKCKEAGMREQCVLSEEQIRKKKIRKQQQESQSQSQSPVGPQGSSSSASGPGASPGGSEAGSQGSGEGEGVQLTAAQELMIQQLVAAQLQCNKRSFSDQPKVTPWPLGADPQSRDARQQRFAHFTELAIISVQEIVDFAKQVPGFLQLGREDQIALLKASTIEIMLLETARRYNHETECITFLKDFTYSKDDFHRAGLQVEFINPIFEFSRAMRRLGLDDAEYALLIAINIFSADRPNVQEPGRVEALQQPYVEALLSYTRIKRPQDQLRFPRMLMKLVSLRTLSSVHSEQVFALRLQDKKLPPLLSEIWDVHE
hcDAF12 ag = confirmation of H. contortus DAF-12 agonists; shares compounds with hcDAF-12 act; HEK293 hcDAF-12 lit1-tk-luc reporter, luminescence; % of Δ7-dafachronic acid response; activation, % at 6.8 µM; actives 61% (n = 3,400);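 active means mean activation across triplicate tests above the threshold derived from the earlier primary screen, cut at about 5.5% in these data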
hgDAF12 ag = hgDAF-12 agonism, confirmation assay; shares compounds with hgDAF-12 ag; HEK293 GAL4-hgDAF12 luciferase reporter, agonist mode; percent of butyrate response; activation, % at 6.8 µM; actives 80% (n = 3,300); AID 743050;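 active means mean activation over triplicate wells above the hit cutoff derived from the earlier primary screen, cut at about 11% in these data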
LXR ag 2 = counter-screen for DAF-12 agonists: agonists of human LXR-beta; HEK293 Gal4-LXR luciferase reporter, 24 h; shares compounds with hgDAF-12 ag; activation, % at 6.8 µM; 3,300 tested, under 10 active;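 active means mean activation of the triplicate above a set limit carried over from the primary screen, none filed active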
Each line names hits and unclear results; the compound was inactive in the other large screens (follow-up assays come after a bar, where shown). A selection: hits, their analogues and other compounds. The true share with any hit is near 4.1%.

NC(=O)C1CC(=O)N(c2ccc(OCc3ccc(Cl)cc3Cl)cc2)C1 (stereo not given)	none
O=C(COC(=O)COc1ccccc1)NC1CCCC1	none
Cc1ccc(-c2nnc(NC3CCCC3)s2)cc1	hgDAF-12 ag 15.2, hcDAF-12 act 9.2 | LXRb hcDAF ctr inactive | hcDAF12 ag inactive | hgDAF12 ag 18.6 | LXR ag 2 inactive
Cc1ccc(-c2onc3ccc(C(=O)O)cc23)cc1	hgDAF-12 ag 19, ssDAF12 agonist 1.0, hcDAF-12 act 9.4 | LXRb hcDAF ctr inactive | hcDAF12 ag 8.7 | hgDAF12 ag 23 | LXR ag 2 inactive
O=C(NCc1ccccc1)OCCN1C(=O)CCC12CCCCC2	none (no result: DAX1 inh-2)
CCCCNC(=O)C[C@H]1C(=O)N(CCCOC)C2=CCCCC[C@]21C(=O)OC	none (no result: DAX1 inh-2)
COc1ccc(S[C@]2(C(=O)N3CCCC3)CC(=O)N(S(=O)(=O)c3ccc(F)cc3)[C@@H]2c2ccc(OC)cc2)cc1	none (no result: DAX1 inh-2)
CC(=O)c1ccc(NCC2COc3ccccc3O2)c([N+](=O)[O-])c1 (stereo not given)	hgDAF-12 ag 23, ssDAF12 agonist 1.4, hcDAF-12 act 11 | LXRb hcDAF ctr inactive | hcDAF12 ag 9.0 | hgDAF12 ag 15 | LXR ag 2 inactive
O=C(c1ccc([N+](=O)[O-])cc1)N1CCCC1	none
Cc1cccc(-n2ncc3c(N4CCC(C)CC4)ncnc32)c1	hgDAF-12 ag 24.2, DAX1 inh-1 7.6, hcDAF-12 act 6.6 | LXRb hcDAF ctr inactive | hcDAF12 ag 6.2 | hgDAF12 ag 12.8 | LXR ag 2 inactive
CC(C)(C)NC(=O)C(Cc1ccccc1)NS(=O)(=O)c1ccc2c(c1)CCC(=O)N2 (stereo not given)	none
COc1cccc(-c2nc(-c3ccc(Br)o3)no2)c1	hgDAF-12 ag 31, DAX1 inh-1 4.4, ssDAF12 agonist 2.0, hcDAF-12 act 7.6, DAX1 inh-2 5.4 | LXRb hcDAF ctr inactive | hcDAF12 ag 12 | hgDAF12 ag 23 | LXR ag 2 inactive
Cc1ccc(C(=O)Nc2ccc3c(c2)OCCO3)o1	hgDAF-12 ag 13, hcDAF-12 act 9.2 | LXRb hcDAF ctr inactive | hcDAF12 ag inactive | hgDAF12 ag 14 | LXR ag 2 inactive
CN=c1scc(C)n1/N=C/c1ccc(O)cc1	none
Cc1ccccc1-c1noc(-c2ccc(O)cc2)n1	hgDAF-12 ag 18.1, hcDAF-12 act 6.9 | LXRb hcDAF ctr inactive | hcDAF12 ag inactive | hgDAF12 ag 16.0 | LXR ag 2 inactive
CCNC(=S)/N=C(\N)Nc1nc(C)c2cc(C)ccc2n1	hgDAF-12 ag 14.1, DAX1 inh-1 4.3, hcDAF-12 act 6.6, DAX1 inh-2 4.6 | LXRb hcDAF ctr inactive | hcDAF12 ag 7.6 | hgDAF12 ag 12.6 | LXR ag 2 inactive
O=C(NCCc1ccccc1)c1ccccc1F	hgDAF-12 ag 15, DAX1 inh-1 3.8, hcDAF-12 act 6.7 | LXRb hcDAF ctr inactive | hcDAF12 ag inactive | hgDAF12 ag 14 | LXR ag 2 inactive
O=C(NCc1ccco1)C1CCCN(S(=O)(=O)c2ccccc2[N+](=O)[O-])C1 (stereo not given)	none (no result: DAX1 inh-2)
COC(=O)c1cc(C(C)c2ccccc2O)n2ccccc12 (stereo not given)	none (no result: DAX1 inh-2)
Clc1ccccc1Nc1nnc(-c2ccncc2)s1	hgDAF-12 ag 17, DAX1 inh-1 4.4, hcDAF-12 act 11 | LXRb hcDAF ctr inactive | hcDAF12 ag 6.7 | hgDAF12 ag 17 | LXR ag 2 inactive
